Assay outcomes: PubChem, several laboratories
Compounds with a hit are over-represented: about 3.3% of the library has one in this group of screens.
TPT1 inh: blocks Candida albicans tRNA 2'-phosphotransferase; AID 1962; 300,000 compounds, 0.81% hits; recombinant caTPT1, FP RNA substrate dephosphorylation; inhibition, % at 5 µM;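 active = inhibition above the mean of all tested compounds plus 3 SD, set per screening campaign, cut at about 24% in these data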;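 note: plate controls were DMSO alone for no effect and ferristatin control at 100 nM for full effect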
NRP1-CendR mod: modulators of CendR peptide binding to human neuropilin-1 | O14786 | FAM-RPARPAR peptide binding to NRP-1, fluorescence polarization | inhibition, % at 25 µM | 360,000 compounds, 0.85% hits;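 active = inhibition or corrected inhibition above about 18%, plus a signal ratio from 0.5 to 1.5, limit read from the data, passing the limit was not always enough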
HNF4A DNA FP: change in binding of human HNF4 alpha to DNA; activity change, % at 10 µM; HNF4a-FITC DNA binding, fluorescence polarization, 1 h; P41235; AID 1224865; 360,000 compounds, 0.3% hits; in the data active = activity change above about 30%, passing the limit was not always enough
Rpn11 inh: blocks the human proteasome subunit Rpn11. AID 588493. human 26S proteasome, Ub4-pepOG fluorescence polarization; 20S core pre-blocked with epoxomicin. 360,000 compounds, 0.59% hits. inhibition, % at 20 µM. O00487;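 active = inhibition at 20 µM, scaled to each plate's controls, above about 33%, limit read from the data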
Target sequence (O00487 whole entry, looked up): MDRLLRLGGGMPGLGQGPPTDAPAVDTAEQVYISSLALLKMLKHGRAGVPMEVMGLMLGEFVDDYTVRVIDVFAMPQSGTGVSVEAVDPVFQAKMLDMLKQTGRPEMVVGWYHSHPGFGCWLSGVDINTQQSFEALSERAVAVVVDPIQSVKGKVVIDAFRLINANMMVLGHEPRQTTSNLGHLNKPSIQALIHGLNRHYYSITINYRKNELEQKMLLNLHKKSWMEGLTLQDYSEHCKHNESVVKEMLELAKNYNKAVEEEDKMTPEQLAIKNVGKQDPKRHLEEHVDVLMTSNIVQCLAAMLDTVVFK
Fh CTSL1 inh: counter-screen for PFM18AAP inhibitors: inhibitors of F. hepatica cathepsin L1; recombinant F. hepatica cathepsin L1, Z-Leu-Arg-MCA fluorescence; inhibition, % at 5.96 µM; 300,000 compounds, 0.49% hits;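 active = inhibition above the mean of all tested compounds plus 3 SD, set per screening campaign, cut at about 17% in these data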;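 note: 0% = plate median of test compound wells and 100% = 1 µM Z-Phe-Ala-diazomethylketone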
PHOSPHO1 block: inhibitors of human PHOSPHO1 phosphatase. recombinant PHOSPHO1, absorbance phosphatase assay. inhibition, % at 13.3 µM. 290,000 compounds, 1.1% hits. AID 1565; in the data active = inhibition above about 60%
Target sequence (Q8TCT1 whole entry, looked up): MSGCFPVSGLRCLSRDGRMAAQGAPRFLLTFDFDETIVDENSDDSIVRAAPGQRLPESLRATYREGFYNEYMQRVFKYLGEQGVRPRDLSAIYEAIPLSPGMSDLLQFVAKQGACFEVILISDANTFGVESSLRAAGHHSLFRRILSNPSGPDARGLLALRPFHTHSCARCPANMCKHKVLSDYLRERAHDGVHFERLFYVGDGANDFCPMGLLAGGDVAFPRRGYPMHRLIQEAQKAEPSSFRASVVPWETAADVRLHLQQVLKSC
An asterisk follows results filed as active; . = no result given.

SMILES | TPT1 inh | NRP1-CendR mod | HNF4A DNA FP | Rpn11 inh | Fh CTSL1 inh | PHOSPHO1 block
Cc1cccc(CN2CCCC(C(=O)Nc3ccc(-c4cscn4)cc3)C2)c1 (centres undefined) | . | 13 | 0 | -16 | . | 13
COc1ccc(C(=O)NC(=S)N2CCN(C)CC2)cc1Br | 6 | 2 | -2 | 2 | 1 | 29
CC(C)(C)C(=O)NC(Nc1cccc2cccnc12)C(Cl)(Cl)Cl (centres undefined) | -1 | 16 | 1 | -2 | 2 | 76*
Cc1cc2c(cc1C)NC(CC(=O)NCc1ccccc1)C(=O)N2 (centres undefined) | 12 | -27 | 21 | 53* | 7 | 3
N#CC1=C2SCN(c3ccccc3)CN2C(=O)CC1c1cccs1 (centres undefined) | 4 | -16 | -3 | 5 | 1 | 81*
CN(Cc1ccc([N+](=O)[O-])cc1)c1ccccc1 | . | 24 | 2 | -5 | . | .
COc1ccc(N2CCN(C(=O)COCc3cc(-c4ccc5c(c4)OCO5)on3)CC2)cc1 | 3 | 4 | 5 | 1 | -1 | -47
Cc1ccc2[nH]c3c(c2c1)CCCC3NCCO (centres undefined) | 0 | 5 | 3 | 3 | 0 | 3
CCCS(=O)(=O)c1nc(S(=O)(=O)c2ccc(C)cc2)c(N2CCC(C)CC2)s1 | -1 | 7 | -2 | -8 | 5 | 21
O=C(O)c1ccc(NC2=C(N3CCOCC3)C(=O)c3ccccc3C2=O)cc1 | -5 | 1 | 1 | 6 | 33* | -7
NC(=O)C1CC(=O)N(c2ccc(OCC(=O)N3CCCC3)cc2)C1 (centres undefined) | . | 28* | -2 | 3 | . | .
Fc1cccc(Cc2c(-c3ccc(Cl)cc3)nc3ccc(Br)cn23)c1 | . | -8 | 8 | 33 | . | .
COC(=O)Cc1c(C)c2ccc(OCC(=O)c3ccc(OC)c(OC)c3)cc2oc1=O | -3 | . | . | . | 4 | 28
COC(C[C@@H](O)C[C@@H](O)[C@@H](C)OCc1ccccc1)OC | 1 | 24 | -1 | -1 | 0 | .
O=C(c1cc(-c2ccccc2)nc2ccccc12)N1CCCC1 | 2 | 14 | -1 | 2 | -4 | 14
Cc1cccc(-n2nnc(C(=O)NCc3ccc4c(c3)OCO4)c2N)c1 | -7 | -2 | 1 | -3 | -1 | 60*
COc1ccc(-c2csc(N3CCN(C(=O)c4ccco4)CC3)n2)cc1 | -1 | 3 | 3 | -3 | -1 | 33
O=C(CN(C(=O)CNS(=O)(=O)c1ccccc1)C1CCCC1)NCc1ccco1 | -11 | 5 | 2 | -6 | 12 | -3
O=C(O)c1cc2nc(-c3cccs3)cc(C(F)(F)F)n2n1 | -4 | 29* | 8 | 5 | 0 | 18
Nc1sc(-c2ccccc2)cc1C(=O)NCCc1ccc(Cl)cc1 | . | -46 | 56* | . | . | .
CC(C(=O)NCCCc1ccccc1)n1cccc1C(=O)c1ccccc1 (centres undefined) | -3 | 2 | -1 | -12 | 10 | 70*
CCN1CCc2c(C#N)c(N3CCCCC3)nc(N3CCOCC3)c2C1 | -1 | 8 | 0 | 0 | 18* | 12
CCOC(=O)N1CCN(CC(=O)N2c3ccccc3CC2C)CC1 (centres undefined) | 2 | -6 | 1 | -3 | -2 | -14
CCOc1ccc(NC(=S)Nc2ccc3nsnc3c2)cc1 | 4 | 4 | 6 | 4 | 110* | 5
COC(=O)c1cn(-c2ccccc2)c(C)c1C(=O)OC | -2 | 22* | 3 | -5 | -5 | -35
SMILES | TPT1 inh | NRP1-CendR mod | HNF4A DNA FP | Rpn11 inh | Fh CTSL1 inh | PHOSPHO1 block
COCc1ccc(C(=O)NCC2(N3CCCCC3)CCCCC2)cc1 | 1 | 4 | -4 | 9 | 1 | 15
O=C(Nc1ccccc1)Nc1ccc(Cl)nc1Cl | -3 | 3 | -2 | 0 | -1 | .
COc1ccc(/C=N/NC(=O)c2nn(-c3ccccc3)c(=O)c3c(N)scc23)cc1 | -2 | -12 | -2 | 6 | 31* | 3
CN1/C(=C/C(=S)NC(=O)C2(C)CC2(Cl)Cl)C(C)(C)c2ccccc21 (centres undefined) | 2 | -29 | 15 | 22 | 16 | 6
COC(=O)c1ccc2c(c1)C(C)(C)C(/C=C/c1ccc(OC)c(OC)c1OC)=[N+]2C | 2 | -16 | 2 | 8 | -1 | -71
Cc1cc(CN(C)C(=O)CC2C(=O)NCCN2Cc2c(F)cccc2Cl)on1 (centres undefined) | -1 | 1 | -1 | 4 | -5 | 8
COCCn1c(C)cc(C(=O)CSc2nnc(-c3cccnc3)n2-c2ccccc2F)c1C | 9 | -12 | 6 | 13 | -1 | 90*
Nc1ccc(S(=O)(=O)N2CCc3ccccc32)cc1 | 0 | -6 | 85* | -22 | -5 | 19
Cc1ccc2nc(CSc3nc(C)ccc3C#N)[nH]c2c1 | 5 | 1 | -1 | 2 | 1 | 100*
CN(C(=O)c1cccc(NC(=O)Cc2cccc(NC(=O)C3CCN(C(=O)C4CCCCC4)CC3)c2)c1)C1CC1 | . | -9 | 1 | -1 | . | .
COCCN=C1OC(=O)N2C(=O)C3=C4[C@@H](C[C@H]5C(=O)N(c6ccccc6)C(=O)[C@H]5[C@H]4[C@@]12Cc1ccccc1)[C@H]1C(=O)N(c2ccccc2)C(=O)[C@H]1[C@H]3C | -5 | 16 | -4 | -14 | 18* | 13
CC(Oc1cccnc1[N+](=O)[O-])C(=O)N1CCc2ccccc21 (centres undefined) | . | 12 | 1 | -1 | . | .
COc1cccc(NC(=O)CSc2nccn2-c2cccc(OC)c2)c1 | -3 | -16 | -2 | -3 | -1 | 43
Cc1cccnc1Oc1ncccc1N | 3 | -5 | 0 | -2 | -4 | .
O=C(Nc1cccc(C(F)(F)F)c1)Oc1ccccc1N1CCOCC1 | -4 | 15 | 1 | -7 | 7 | 36
CCCCN(C(=O)C1CCN(C(=O)c2ccccc2C)CC1)c1c(N)n(CCCC)c(=O)[nH]c1=O | 2 | 7 | -2 | 2 | -4 | 24
CC(C)CC(NS(=O)(=O)c1ccccc1S(=O)(=O)NC(CC(C)C)C(=O)O)C(=O)O (centres undefined) | -1 | 26* | 1 | -3 | -4 | -7
Cc1ccccc1NC(=O)Cn1c(C)nc2ccc(N)cc2c1=O | -1 | 24* | 2 | 2 | -1 | 23
CC(=O)c1ccc(S(=O)(=O)N2CCN(CC(=O)Nc3ccccc3C(=O)NC3CC3)CC2)cc1 | . | 17* | 0 | -4 | . | .
COc1ccc(S(=O)(=O)N(CC(=O)N2CCN(C)CC2)c2ccccc2)cc1OC | 0 | 0 | 1 | -2 | -3 | -1
CCCCC1CC2=C(C(=O)OC(C)(C)O2)C(c2cccc3ccccc23)O1 (centres undefined) | . | 12 | -2 | 3 | . | .
O=C(N[C@@H]1CCC(=O)N(CC[C@H](Sc2ccc(Br)cc2)c2ccccc2)CC1)OCc1ccccc1 | . | 20* | 0 | 8 | . | .
O=C1C(Cl)=C(N2CCCC2)C(=O)N1c1ccc(F)cc1 | 3 | 3 | -2 | 10 | 29* | .
Cc1cc(C(F)(F)F)nc(-n2cc(-c3ccccc3)nn2)n1 | -3 | -7 | 1 | 0 | 1 | 23
